High-throughput results (PubChem BioAssay)
This is a sample that favours compounds with a hit; in the whole collection about 1.3% have one here.
PGC1a acetyl inh – modulators of PGC1a acetylation; U2OS PGC1a acetylation, AlphaScreen anti-acetyl-lysine; with virally co-expressed GCN5 acetyltransferase; inhibition, % at 15.6 µM; actives 0.17% (n = 350,000); AID 651687;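 active means every replicate shows inhibition of at least 40%; inconclusive means mean inhibition at least 40% but some replicate below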;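 further: 0% = neutral control wells and 100% = positive control wells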
HIF act – HIF pathway transcriptional activation. U2OS HRE-luciferase reporter, luminescence; normalized: DMSO 0%, desferrioxamine 100%. activation, % at 7.5 µM (by protocol). actives 0.32% (n = 300,000);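 active means mean activation of at least 10% of the iron chelator positive control signal, with at least half of replicates also reaching 10%; inconclusive means mean and replicate majority disagree about reaching 10%; inactive means mean and most replicates under 10%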
AI-2 QS mod – modulates the Vibrio harveyi AI-2 quorum sensing system. Vibrio harveyi JMH597 AI-2 luminescence/OD600 ratio, 9 h; hits give low values; strain lacks LuxN and CqsS sensors; 0 = neutral-control median. activity change, % at 7.5 µM. actives 0.4% (n = 300,000). AID 2094; in the data active means activity change below about -75%, passing the limit was not always enough; inconclusive means no clear call, values can overlap the other calls;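 further: luminescence divided by OD600 gain over 9 h not by final OD600 alone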
Rce1 inhib – blocks yeast Ras-converting enzyme; yeast membranes, quenched prenylated peptide cleavage fluorescence; calls only; actives 0.27% (n = 290,000); AID 2563;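 active means fall in fluorescence gain of 50% or more versus controls, with final raw signal at or below 3038400; inconclusive means same 50% fall but final raw signal above 3038400; inactive means fall in fluorescence gain under 50%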;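 further: plate controls were neutral control wells for no effect and wells lacking membranes for full effect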
Target sequence (Q03530 whole entry, looked up): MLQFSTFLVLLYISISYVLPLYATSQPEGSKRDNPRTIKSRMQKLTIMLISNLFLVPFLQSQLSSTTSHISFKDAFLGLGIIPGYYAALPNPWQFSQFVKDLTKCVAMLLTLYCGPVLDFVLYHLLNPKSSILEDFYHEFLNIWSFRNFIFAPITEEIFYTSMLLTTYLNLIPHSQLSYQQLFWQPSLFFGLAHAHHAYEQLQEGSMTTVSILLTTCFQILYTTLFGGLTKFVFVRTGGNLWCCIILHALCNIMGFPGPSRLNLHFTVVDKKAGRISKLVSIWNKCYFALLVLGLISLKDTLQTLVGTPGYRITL
C2C12 statin – protects C2C12 myotubes from simvastatin toxicity; ATP luminescence, 48 h; scaled: DMSO 0, geranylgeraniol control 100; rescue of ATP level, % at 7.49 µM; actives 0.78% (n = 330,000); AID 602340;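 active means mean ATP rescue above about 67%, or every replicate alone reaching that limit, limit read from the data, passing the limit was not always enough; inconclusive means no clear call, values can overlap the other calls; inactive means mean under the limit and some replicate under it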;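 further: myotubes were challenged with 10 µM simvastatin during compound exposure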
An asterisk follows results filed as active; i = inactive; ? = inconclusive; / = no result given; + = active, no number.

SMILES | PGC1a acetyl inh | HIF act | AI-2 QS mod | Rce1 inhib | C2C12 statin
COc1ccc(C2(c3ccc(OC)cc3)NC(=O)N(CC(=O)Nc3ccc(OC(F)F)cc3)C2=O)cc1 | -9 | 0 | 3 | i | -4
O=C(COc1ccc(Cl)cc1Cl)N/N=C/CCc1ccccc1 | -4 | 11* | 17 | i | 21
CN(C)CCNc1oc(-c2ccccc2F)nc1C#N | -4 | 0 | 3 | i | 14
COc1ccc(-c2ccc(-c3nnc(-c4cc(OC)ccc4OC)o3)cc2)cc1 | / | 0 | 3 | + | 0
O=C(O)c1cc(S(=O)(=O)Nc2cccc3ccccc23)c(Cl)cc1Cl | 2 | 1 | 12 | i | 75*
O=C(NCc1ccccc1)[C@]1(Cc2ccccc2)N=C(c2ccc(OCCCO)cc2)O[C@@H]1c1ccccc1 | -25 | / | / | / | /
COCCCNC(=O)[C@@]1(Cc2ccccc2N=[N+]=[N-])N=C(c2ccc(OCCCO)cc2)O[C@H]1c1ccccc1N=[N+]=[N-] | -6 | / | / | / | /
CC1(c2ccccc2)NC(=O)N(CC(=O)Nc2ccc(C(N)=O)cc2)C1=O (configuration not stated) | -2 | 0 | 3 | i | -29
O=C(C[C@@H]1C[C@@H]2c3cc(NC(=O)Cc4ccncc4)ccc3O[C@@H]2[C@@H](CO)O1)NCc1ccccn1 | -7 | / | / | / | 3
COc1ccc2nc(NC(=O)c3cccs3)sc2c1 | 1 | 21* | 16 | i | -2
CO[C@H]1CN(C)C(=O)c2cc(NC(=O)CC(F)(F)F)ccc2OC[C@H](C)N(CC2CC2)C[C@H]1C | 11 | / | / | / | /
CC1=Nc2ccccc2N=C(NC(=O)/C=C/C(=O)O)C1c1ccccc1 (configuration not stated) | / | 3 | 6 | i | /
Cc1ccc(S(=O)(=O)N2CCN(CC(=O)N/N=C/c3ccccc3OCC(=O)O)CC2)cc1 | / | 0 | 23 | i | /
O=C(CSc1nc2ccccc2s1)N1N=C(c2cccs2)CC1c1ccc(F)cc1 (configuration not stated) | / | 1 | 5 | + | -18
NC1=C(Br)C(=O)c2ncccc2C1=O | 87* | / | / | / | /
CCOC(=O)c1cnc2ccc(OCC)cc2c1N1CCN(c2ccccc2)CC1 | -24 | 0 | 15 | i | 81*
Cn1c(=O)c([N+](=O)[O-])c(NCc2ccccc2)c2ccccc21 | 5 | 0 | 18 | i | 122*
O=C(NCC(=O)N(Cc1cccs1)C(C(=O)NC1CCCCC1)c1cccnc1)c1ccco1 (configuration not stated) | -8 | -2 | 16 | i | 133*
Cc1ccc(NC(=O)/C(=C\c2ccc([N+](=O)[O-])cc2)NC(=O)c2ccccc2)cc1 | -8 | -23 | 39 | i | -3
COc1cccc(NC(=O)CCc2nnc3ccc(NCc4ccco4)nn23)c1 | -8 | 0 | 4 | i | 9
O=C(Cc1ccccn1)NCC[C@H]1CC[C@@H](NC(=O)Nc2ccccc2)[C@@H](CO)O1 | -10 | / | / | / | 6
CC(C)CCNC(=O)c1cn(C)c2ccc(S(=O)(=O)N3CCCC3)cc2c1=O | 7 | 3 | 10 | i | -1
O=C(O)C[C@@H]1CC[C@H](NC(=O)CCN2CCCCC2)[C@@H](CO)O1 | 2 | / | / | / | /
CC1Oc2ccccc2C=C1/C=N/NC(=O)[C@@H](C)NC(=O)OC(C)(C)C (some centres not stated) | 3 | / | 14 | + | /
CCOC(=O)CCS(=O)(=O)c1nc(-c2ccccc2)cc(C(F)(F)F)n1 | 68* | 10* | 19 | i | -4
SMILES | PGC1a acetyl inh | HIF act | AI-2 QS mod | Rce1 inhib | C2C12 statin
CCCCOC(=O)C1=C(C)NC2(O)c3ccccc3C(=O)C12O (configuration not stated) | -7 | -1 | 25 | i | -4
O=c1c2cc(Br)ccc2nc(-c2ccc(Cl)cc2)n1O | 7 | 0 | 18 | i | -9
[O-][n+]1onc2c1CCc1c-2nc(-c2ccccc2)n1OCc1ccccc1 | -2 | 1 | 6 | i | -8
CCN1CCN(c2ccc(NC(=O)c3cccc(OCc4ccccc4)c3)cc2)CC1 | -18 | 0 | 8 | + | -6
CCCNC(=O)[C@@H]1[C@@H](CO)[C@@H]2Cn3c(ccc(/C=C/c4ccccc4)c3=O)[C@H]1N2C(=O)c1cccnc1 | / | / | / | / | 1
COCC(=O)N1[C@@H](CO)[C@@H](c2ccccc2)C12CN(Cc1ccccc1)C2 | -5 | / | / | / | /
Cc1noc(C)c1NC(=O)Nc1ccc2c(c1)CC(=O)N([C@H](C)CO)C[C@H](C)[C@@H](CN(C)Cc1ccc(Oc3ccccc3)cc1)O2 | -1 | / | / | / | 103*
COc1ccc(OC)c(C2=Nn3c(nnc3-c3cc(C)[nH]n3)SC2)c1 | / | 58* | 32 | i | /
CCc1c(C)[nH]c2ccc(C)cc2c1=O | -8 | 1 | 31 | i | -25
C[C@H]1CN([C@@H](C)CO)C(=O)Cc2cc(NC(=O)Nc3ccc4c(c3)OCO4)ccc2O[C@H]1CN(C)Cc1ccc(-c2ccccc2)cc1 | -7 | / | / | / | 12
N#Cc1c(/N=C/c2cc(Br)cs2)sc2c1CCC2 | 4 | 4 | 1 | / | 68*
Oc1ccccc1C(Nc1nccs1)c1ccc2cccnc2c1O (configuration not stated) | 11 | 21* | ? | i | 46
COc1ccc(C(=O)C2CCCN(C(=O)C3CCOCC3)C2)cc1OC (configuration not stated) | -3 | 424* | 10 | i | -4
CCC(Sc1nc(C)cc(C)n1)C(=O)NC1=NN=C(c2ccc(C)cc2)CS1 (configuration not stated) | -1 | 0 | 10 | i | 83*
COc1ccccc1NC(=O)CN(C)S(=O)(=O)c1cccc2cccnc12 | -10 | 29* | 5 | i | -4
O=C(Nc1ccccc1)N1CCCCN2[C@H](C1)[C@@H](c1ccc(Br)cc1)[C@@H]2CO | -4 | / | / | / | 8
O=C(C[C@H]1CC[C@H]2[C@@H](COC[C@@H](O)CN2Cc2nccs2)O1)NCc1ccc(Cl)cc1 | 10 | / | / | / | 9
COc1ccc(CCNC(=O)c2cc(-c3cccs3)on2)cc1OC | -5 | 16* | 8 | i | -11
CCc1ccc(CCC(=O)Nc2ccc(OC)cc2)o1 | 1 | -40 | -69 | i | 3
CO[C@@H]1CN(C)C(=O)c2ccc(NS(C)(=O)=O)cc2OC[C@H](C)N(C(=O)C2CCCC2)C[C@H]1C | 0 | / | / | / | /
Brc1ccc(-c2noc(CCc3ccccc3)n2)cc1 | 0 | 2 | -60 | / | -7
O=C1C(=Cc2ccncc2)CCCc2ccccc21 | 12 | / | / | / | -2
CCOC(=O)C1=C(C)N(CCCC(=O)O)C(=O)NC1c1ccccc1Cl (configuration not stated) | / | 0 | 14 | i | /
Cc1nn(C)cc1CNC(=O)Nc1cccc(Cl)c1 | 1 | -11 | 18 | i | 113*
CCN(CC)CCN(C(=O)c1ccc2ccccc2c1)c1nc2ccc(F)cc2s1 | 5 | 3 | 22 | + | 0
